Source: PubChem BioAssay (NCATS)
Inconclusive results are not listed. Activity calls are given as the source filed them. Calls come from the whole dose curve; as a rule, active = well fitted curve in the direction sought with a large enough effect; inconclusive = small, poorly fitted or top-dose-only effect, or another doubt; inactive = no such curve, though single readings can be large; an effect the other way counts as inactive or inconclusive.

Tests used:
[1] = qHTS of pediatric cancer cell lines to identify multiple opportunities for drug repurposing: Primary screen for BT-12 cells (AID 1347101);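 note: plate controls were DMSO for no effect and bortezomib positive control for full effect; nearly all actives have a fitted effect of over 25% in size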
Method in brief: (§1)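 Cells (500-1,000/well) rested 5 h, then received compounds for 48 h; metabolically active cells were measured by CellTiter-Glo luminescence. Final concentrations spanned up to 46 µM (MIPE, 11-point) or 0.59 nM-46 µM (NPC, 8-point) in primary screens, 11-point in follow-ups.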

[2] = qHTS of pediatric cancer cell lines to identify multiple opportunities for drug repurposing: Primary screen for Rh18 cells (AID 1347102); note: % is set by controls: 0 for no effect and ±100 for the full control effect; nearly all actives have a fitted effect of over 65% in size
Method in brief: as §1

[3] = qHTS of pediatric cancer cell lines to identify multiple opportunities for drug repurposing: Primary screen for OHS-50 cells (AID 1347103);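 note: plate controls were DMSO neutral control for no effect and bortezomib positive control for full effect; nearly all actives have a fitted effect of over 40% in size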
Method in brief: as §1

[4] = qHTS of pediatric cancer cell lines to identify multiple opportunities for drug repurposing: Primary screen for RD cells (AID 1347104);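 note: plate controls were DMSO for no effect and bortezomib for full effect; nearly all actives have a fitted effect of over 55% in size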
Method in brief: (§2)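 CRCs from 8- or 11-point titrations (lowest final 0.59 nM NPC, 0.78 nM MIPE). Cell viability: CellTiter-Glo after 48 h incubation, 15 min room-temperature development, luminescence imaging.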

[5] = qHTS of pediatric cancer cell lines to identify multiple opportunities for drug repurposing: Primary screen for control Hh wild type fibroblast cells (AID 1347106);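 note: series mostly up to about 46 µM; % is set by controls: 0 for no effect and ±100 for the full control effect; a drop in luminescence marks cytotoxicity and a rise apparent proliferation; nearly all actives have a fitted effect of over 55% in size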
Method in brief: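 Cells (500-1,000/well) in growth media were settled 5 h at 37 degrees C, then given compounds for 48 h. Viability was read as CellTiter-Glo luminescence. Primary runs used MIPE at 11 points (0.78 nM-46 µM) and NPC at 8 points (0.59 nM-46 µM); follow-ups used 11 points.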

[6] = qHTS of pediatric cancer cell lines to identify multiple opportunities for drug repurposing: Primary screen for Rh30 cells (AID 1347107); note: series mostly up to about 46 µM; % is set by controls: 0 for no effect and ±100 for the full control effect; nearly all actives have a fitted effect of over 75% in size
Method in brief: as §1

[7] = qHTS of pediatric cancer cell lines to identify multiple opportunities for drug repurposing: Primary screen for Rh41 cells (AID 1347108);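 note: series mostly up to about 46 µM; luminescence drop marks cytotoxic hits; nearly all actives have a fitted effect of over 70% in size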
Method in brief: as §2

[8] = qHTS of pediatric cancer cell lines to identify multiple opportunities for drug repurposing: Primary screen for MG 63 (6-TG R) cells (AID 1347105); note: % is set by controls: 0 for no effect and ±100 for the full control effect; nearly all actives have a fitted effect of over 50% in size
Method in brief: as §2

[9] = qHTS of pediatric cancer cell lines to identify multiple opportunities for drug repurposing: Confirmatory screen for NB1643 cells (AID 1347109); note: potency is the fitted concentration of half-maximal effect; nearly all actives have a fitted effect of over 45% in size
Method in brief: as §1

CC[N+](CC)(CC(=O)Nc1c(C)cccc1C)Cc1ccccc1
inactive: outcome [1] | outcome [2] | outcome [3] | outcome [4] | outcome [5] | outcome [6] | outcome [7]

C[n+]1ccccc1/C=N/O
inactive: outcome [1] | outcome [2] | outcome [4] | outcome [8] | outcome [5] | outcome [6] | outcome [7]

COC(=O)c1ccc(O)cc1
inactive: outcome [1] | outcome [2] | outcome [4] | outcome [8] | outcome [5] | outcome [6] | outcome [7]

Cc1c(I)c(=O)n(-c2ccccc2)n1C
inactive: outcome [1] | outcome [2] | outcome [3] | outcome [4] | outcome [5] | outcome [6] | outcome [7]

CC(C)(C)C(=O)OCOC(=O)[C@@H]1N2C(=O)[C@@H](NC(=O)[C@H](N)c3ccccc3)[C@H]2SC1(C)C
inactive: outcome [1] | outcome [2] | outcome [3] | outcome [4] | outcome [5] | outcome [6] | outcome [7]

Nc1ccncc1N
inactive: outcome [1] | outcome [2] | outcome [4] | outcome [8] | outcome [5] | outcome [6] | outcome [7]

CC(O)CCCCn1c(=O)c2c(ncn2C)n(C)c1=O (centres undefined)
inactive: outcome [1] | outcome [2] | outcome [3] | outcome [4] | outcome [5] | outcome [6] | outcome [7]

C/C=C1\[C@H]2C=C(C)C[C@]1(N)c1ccc(=O)[nH]c1C2
inactive: outcome [1] | outcome [2] | outcome [3] | outcome [4] | outcome [5] | outcome [6] | outcome [7]

O[C@@H]1CO[C@H]2[C@@H]1OC[C@@H]2O
inactive: outcome [1] | outcome [2] | outcome [4] | outcome [8] | outcome [5] | outcome [6]

COc1ccccc1OCC(O)CO (centres undefined)
inactive: outcome [1] | outcome [2] | outcome [4] | outcome [8] | outcome [5] | outcome [6]

Cc1c(NC(C)C)c(=O)n(-c2ccccc2)n1C
inactive: outcome [1] | outcome [2] | outcome [3] | outcome [4] | outcome [5] | outcome [6] | outcome [7]

NNC(=O)CP(=O)(c1ccccc1)c1ccccc1
inactive: outcome [1] | outcome [2] | outcome [3] | outcome [4] | outcome [5] | outcome [6] | outcome [7]

Cc1cc(=O)[nH]c(=S)[nH]1
inactive: outcome [1] | outcome [2] | outcome [3] | outcome [4] | outcome [5] | outcome [6] | outcome [7]

NC(=O)NS(=O)(=O)c1ccc(N)cc1
inactive: outcome [1] | outcome [2] | outcome [3] | outcome [4] | outcome [5] | outcome [6] | outcome [7]

Cc1cccc(C)c1NC(=O)CC12CCCN1CCC2
inactive: outcome [1] | outcome [2] | outcome [3] | outcome [4] | outcome [5] | outcome [6] | outcome [7]

CC(=O)SC[C@@H](Cc1ccccc1)C(=O)NCC(=O)OCc1ccccc1
inactive: outcome [1] | outcome [2] | outcome [3] | outcome [4] | outcome [5] | outcome [6] | outcome [7]

CCc1nnc(NS(=O)(=O)c2ccc(N)cc2)s1
inactive: outcome [1] | outcome [2] | outcome [3] | outcome [4] | outcome [5] | outcome [6] | outcome [7]

CN[C@@H]1[C@@H](O)[C@@H](O[C@@H]2[C@H](O)[C@H](O[C@H]3OC(CN)=CC[C@H]3N)[C@@H](N)C[C@H]2N)OCC1(C)O (some centres undefined)
inactive: outcome [1] | outcome [2] | outcome [4] | outcome [8] | outcome [5] | outcome [6] | outcome [7]

CCOC(N)=O
inactive: outcome [1] | outcome [2] | outcome [4] | outcome [8] | outcome [5] | outcome [6] | outcome [7]

CCCCCCCCCCCCCCCCN
inactive: outcome [1] | outcome [2] | outcome [4] | outcome [8] | outcome [5] | outcome [6] | outcome [7]

CCCOC(=O)c1ccc(N)cc1
inactive: outcome [1] | outcome [2] | outcome [4] | outcome [5] | outcome [6] | outcome [7]

CCOc1ccccc1O[C@H](c1ccccc1)[C@H]1CNCCO1
inactive: outcome [1] | outcome [2] | outcome [4] | outcome [8] | outcome [5] | outcome [6] | outcome [7]

CN1C[C@@H]2C[C@H]1CN2c1cc2c(cc1F)c(=O)c(C(=O)O)cn2C1CC1
inactive: outcome [2] | outcome [3] | outcome [4] | outcome [5] | outcome [6] | outcome [7]

O=C(O)Cn1c(C(=O)Nc2nc(-c3ccccc3Cl)cs2)cc2ccccc21
inactive: outcome [1] | outcome [2] | outcome [4] | outcome [5] | outcome [6] | outcome [7]

CCOC(=O)[C@H](CCc1ccccc1)N[C@@H](C)C(=O)N1CCC[C@H]1C(=O)O
inactive: outcome [2] | outcome [3] | outcome [4] | outcome [8] | outcome [5] | outcome [6] | outcome [7]

COC(=O)N/N=C/c1c[n+]([O-])c2ccccc2[n+]1[O-]
inactive: outcome [1] | outcome [2] | outcome [4] | outcome [8] | outcome [5] | outcome [6] | outcome [7]

COc1ccc2cc(CCC(C)=O)ccc2c1
inactive: outcome [1] | outcome [2] | outcome [4] | outcome [8] | outcome [5] | outcome [6] | outcome [7]

OC(CCN1CCCC1)(c1ccccc1)C1CCCCC1 (centres undefined)
inactive: outcome [1] | outcome [2] | outcome [5] | outcome [6] | outcome [7]

CC(=O)OCC(=O)[C@@]1(O)CC[C@H]2[C@@H]3CCC4=CC(=O)C=C[C@]4(C)[C@@]3(F)[C@@H](O)C[C@@]21C
active: Potency [9] 10.4 µM
inactive: outcome [1] | outcome [2] | outcome [4] | outcome [8] | outcome [5] | outcome [6]

CN1C(C)(C)CCCC1(C)C
inactive: outcome [1] | outcome [2] | outcome [4] | outcome [8] | outcome [6] | outcome [7]

NS(=O)(=O)c1ccc(NC(=O)CCC(=O)O)cc1
inactive: outcome [1] | outcome [2] | outcome [4] | outcome [5] | outcome [6] | outcome [7]

O=C(O)c1ccccc1C(=O)Nc1ccc(S(=O)(=O)Nc2nccs2)cc1
inactive: outcome [1] | outcome [2] | outcome [4] | outcome [5] | outcome [6] | outcome [7]

CC(CN(C)C)C(C)(O)Cc1ccc(Cl)cc1 (centres undefined)
inactive: outcome [1] | outcome [2] | outcome [4] | outcome [8] | outcome [5] | outcome [6] | outcome [7]

CC1(C)S[C@@H]2[C@H](N=CN3CCCCCC3)C(=O)N2[C@H]1C(=O)O
inactive: outcome [1] | outcome [2] | outcome [4] | outcome [8] | outcome [5] | outcome [6] | outcome [7]

CCCCCC(N)=O
inactive: outcome [1] | outcome [2] | outcome [4] | outcome [8] | outcome [5] | outcome [6] | outcome [7]

Cc1cc(C)c(NC(=O)CN(CC(=O)O)CC(=O)O)c(C)c1Br
inactive: outcome [1] | outcome [2] | outcome [4] | outcome [8] | outcome [5] | outcome [6] | outcome [7]

CC(=O)N1C[C@H](O)C[C@H]1C(=O)O
inactive: outcome [1] | outcome [2] | outcome [4] | outcome [5] | outcome [6] | outcome [7]

O=C1CC[C@@H](C(=O)O)N1
inactive: outcome [1] | outcome [2] | outcome [4] | outcome [8] | outcome [5] | outcome [6] | outcome [7]

Nc1ccc(C(=O)Oc2ccccc2)c(O)c1
inactive: outcome [1] | outcome [2] | outcome [4] | outcome [8] | outcome [5] | outcome [6] | outcome [7]

O=C(O)CCC(=O)O
inactive: outcome [1] | outcome [2] | outcome [4] | outcome [8] | outcome [5] | outcome [6] | outcome [7]

O=C(OOC(=O)c1ccccc1)c1ccccc1
inactive: outcome [1] | outcome [2] | outcome [4] | outcome [8] | outcome [5] | outcome [6] | outcome [7]

CC[N+](C)(CC)CCOC(=O)C1c2ccccc2Oc2ccccc21
inactive: outcome [1] | outcome [2] | outcome [4] | outcome [5] | outcome [6] | outcome [7]

CC(=O)Oc1cccc(O)c1
inactive: outcome [1] | outcome [2] | outcome [4] | outcome [5] | outcome [6] | outcome [7]

CC(C)c1cc2c(cc1S(=O)(=O)O)[C@@]1(C)CCC[C@@](C)(C(=O)O)[C@@H]1CC2
inactive: outcome [1] | outcome [2] | outcome [4] | outcome [8] | outcome [5] | outcome [6] | outcome [7]

Cc1onc(-c2ccccc2)c1-c1ccc(S(N)(=O)=O)cc1
inactive: outcome [2] | outcome [4] | outcome [8] | outcome [5] | outcome [6] | outcome [7]

CC1(C)[C@@H](OC(=O)CCC(=O)O)CC[C@]2(C)[C@H]3C(=O)C=C4[C@@H]5C[C@@](C)(C(=O)O)CC[C@]5(C)CC[C@@]4(C)[C@]3(C)CC[C@@H]12
inactive: outcome [1] | outcome [2] | outcome [4] | outcome [5] | outcome [6]

OCc1ccc(Cl)cc1Cl
inactive: outcome [1] | outcome [2] | outcome [4] | outcome [8] | outcome [5] | outcome [6] | outcome [7]

Cc1ccsc1/C=C/C1=NCCCN1C
inactive: outcome [1] | outcome [2] | outcome [4] | outcome [8] | outcome [5] | outcome [6] | outcome [7]

CN(C/C=C/C#CC(C)(C)C)Cc1cccc2ccccc12
inactive: outcome [1] | outcome [2] | outcome [4] | outcome [5] | outcome [6] | outcome [7]

N[C@@H](Cc1ccc(O)cc1)C(=O)O
inactive: activity change, negative = cytotoxic [1] 11.7% [at 11.5 µM] | activity change, negative = cytotoxic [2] 18.9% [at 9.22 µM] | activity change, negative = cytotoxic [4] 14.4% [at 9.22 µM] | activity change, negative = cytotoxic [5] 11.3% [at 9.22 µM] | activity change, negative = cytotoxic [6] 21.6% [at 9.22 µM] | activity change, negative = cytotoxic [7] 24.2% [at 9.22 µM]

CC(=O)Nc1ccccc1
inactive: outcome [1] | outcome [2] | outcome [4] | outcome [8] | outcome [5] | outcome [6] | outcome [7]

CCN(CC)CCc1nc(-c2ccccc2)no1
inactive: outcome [1] | outcome [2] | outcome [4] | outcome [8] | outcome [5] | outcome [6] | outcome [7]

COc1ccc(-c2cc(=O)c3c(O)cc(O[C@@H]4O[C@H](CO[C@@H]5O[C@@H](C)[C@H](O)[C@@H](O)[C@H]5O)[C@@H](O)[C@H](O)[C@H]4O)cc3o2)cc1O
inactive: outcome [1] | outcome [2] | outcome [4] | outcome [8] | outcome [6]

CCCCOC(=O)c1ccc(N)cc1
inactive: outcome [1] | outcome [2] | outcome [8] | outcome [5] | outcome [6] | outcome [7]

Cc1ccc2c(c1)c1c3n2CCNC3CCC1 (centres undefined)
inactive: outcome [1] | outcome [2] | outcome [4] | outcome [8] | outcome [5] | outcome [6] | outcome [7]

CN[C@@H]1[C@H](O)[C@H](NC)[C@H]2O[C@@]3(O)C(=O)C[C@@H](C)O[C@H]3O[C@@H]2[C@H]1O
inactive: outcome [1] | outcome [2] | outcome [4] | outcome [8] | outcome [5] | outcome [6] | outcome [7]

O=C1c2ccccc2C(=O)C1c1ccc(Br)cc1
inactive: outcome [1] | outcome [2] | outcome [4] | outcome [8] | outcome [5] | outcome [6] | outcome [7]

CC(=O)Nc1ccc(C(=O)O)cc1
inactive: outcome [1] | outcome [2] | outcome [4] | outcome [5] | outcome [6] | outcome [7]
